Rows were chosen to be rich in hits. Some 10% of all compounds tested hit in one or more screens of this group.
GLA inh pH 4.5 = blocks human alpha-galactosidase A at pH 4.5; activity change, negative = inhibition, % at 105 µM; P06280; 230,000 tested, under 10 active; purified enzyme, 4-MU-alpha-Gal fluorescence, pH 4.5; AID 1467;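 note: 0% = full activity with enzyme and -100% = basal without enzyme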
PNC inhibitor = blocks assembly of the perinucleolar compartment | hit rate 3.1% among 140,000 | PC3M PTB-GFP, PNC prevalence imaging, 16 h; stronger effect = lower value | activity change (PNC), negative = inhibition, % at 10 µM;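 active = readout at or below -70, meaning at least 70% loss of cells showing the perinucleolar compartment, a nuclear body marking cancer cells; inconclusive = readout between -30 and a set limit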;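 note: plate controls were DMSO wells for no effect and camptothecin positive control wells for full effect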
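Read-out is percentage of cells bearing a perinucleolar compartment, from automated 20x imaging of fixed, Hoechst-stained PC3M PTB-GFP cells. Cells were seeded 4 h, then exposed 16 h to compound (23 nl of library stock) in duplicate plates.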
ALDH1A1 block = ALDH1A1 (human) enzyme inhibition | AID 1030 | P00352 | Potency, µM (highest dose often 75.3 µM), for inactives: at the highest dose activity, negative = inhibition, most hits filed as inhibitors | Purified ALDH1A1, NADH fluorescence, propionaldehyde substrate | hit rate 7.3% among 220,000; active = well fitted inhibition curve with a large enough effect, not every such curve was filed as active; inconclusive = small, poorly fitted or top-dose-only effect, or another doubt; inactive = no such curve, though single readings can be large or run the other way;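 note: potency is the fitted concentration of half-maximal effect; plate controls were no enzyme wells and a reference inhibitor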
HPGD inh = inhibitors of human 15-hydroxyprostaglandin dehydrogenase (HPGD). purified HPGD, NADH fluorescence kinetic, PGE2 substrate. hit rate 4.3% among 150,000. Potency, µM, without a hit: top-dose activity change, negative = inhibition, hits mostly inhibitors; active = well fitted inhibition curve with a large enough effect, not every such curve was filed as active; inconclusive = small, poorly fitted or top-dose-only effect, or another doubt; inactive = no such curve, though single readings can be large or run the other way; note: potency is the fitted concentration of half-maximal effect
Target sequence (P15428 whole entry, looked up): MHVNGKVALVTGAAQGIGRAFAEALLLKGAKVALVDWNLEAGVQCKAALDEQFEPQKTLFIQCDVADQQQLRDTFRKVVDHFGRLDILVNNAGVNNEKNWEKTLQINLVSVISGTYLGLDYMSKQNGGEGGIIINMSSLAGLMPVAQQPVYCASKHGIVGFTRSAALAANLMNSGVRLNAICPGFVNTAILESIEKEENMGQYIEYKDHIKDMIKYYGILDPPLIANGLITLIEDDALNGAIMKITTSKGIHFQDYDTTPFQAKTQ
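NADH formation kinetics: reaction with 30 uM PGE2 and 1 mM NAD+ (final), 20 nM enzyme, Tris-HCl pH 8 with Tween 20, after 15 min compound preincubation at room temperature. Fluorescence change, last versus first of five reads.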
GLA spleen mod = inhibits or activates alpha-galactosidase in human spleen homogenate | P06280 | human spleen homogenate, 4MU-alpha-Gal fluorescence, 40 min | Potency, µM (top dose mostly 80 µM), inactives show top-dose activity change, negative = inhibition, hits mostly inhibitors | hit rate 0.008% among 240,000 | AID 2107;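 note: potency is the fitted concentration of half-maximal effect; 0% = enzyme with vehicle and -100% = no enzyme basal signal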
Target sequence (P06280 32-429 limits assumed): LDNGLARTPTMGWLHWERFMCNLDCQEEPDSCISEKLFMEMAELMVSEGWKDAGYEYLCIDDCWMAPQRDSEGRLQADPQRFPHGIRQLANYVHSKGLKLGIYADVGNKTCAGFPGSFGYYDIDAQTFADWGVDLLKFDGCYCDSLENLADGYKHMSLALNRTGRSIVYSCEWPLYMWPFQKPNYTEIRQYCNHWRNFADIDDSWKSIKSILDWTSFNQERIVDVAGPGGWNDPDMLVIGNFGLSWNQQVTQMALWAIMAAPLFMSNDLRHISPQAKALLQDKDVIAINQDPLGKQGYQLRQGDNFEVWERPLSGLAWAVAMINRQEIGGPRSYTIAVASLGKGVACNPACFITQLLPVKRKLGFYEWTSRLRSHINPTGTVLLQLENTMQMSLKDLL
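Inhibition or activation of alpha-galactosidase in human spleen homogenate is scored by 4-MU fluorescence after 40 min at 37C, pH 5.0, with 1 mM substrate. AC50s come from concentration-response fitted to the Hill equation.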
12-hLO inh = 12-hLO (ALOX12) enzyme inhibition | Potency, µM (top dose mostly 57.1 µM), for the others: top-dose activity change, negative = inhibition, actives largely listed as inhibitors | hit rate 0.12% among 150,000 | purified 12-hLO, xylenol orange hydroperoxide absorbance | P18054; note: potency is the fitted concentration of half-maximal effect; nearly all actives have a fitted effect of over 55% in size
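Purified human 12hLO (150 nM final) was preincubated with compounds for 15 min at room temperature in 25 mM Hepes pH 7.0, 0.01% Triton X-100, then reacted with 40 uM arachidonic acid for 30 min. Hydroperoxide was detected with ferrous iron/xylenol orange.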
An asterisk follows results filed as active; u = inconclusive; x = no result shown; [ ] = dose if it differs, or a comment. Unless noted, calls come from the whole dose curve; as a rule, active = well fitted curve in the direction sought with a large enough effect; inconclusive = small, poorly fitted or top-dose-only effect, or another doubt; inactive = no such curve, though single readings can be large; an effect the other way counts as inactive or inconclusive. Unless noted, % is set by controls: 0 for no effect and ±100 for the full control effect.

SMILES | GLA inh pH 4.5 | PNC inhibitor | ALDH1A1 block | HPGD inh | GLA spleen mod | 12-hLO inh
Cc1cc(C)cc(N2C(=O)CC(Sc3ncn[nH]3)C2=O)c1 (configuration not stated) | 8 | x | 2µM* | x | -13% | x
O=C(c1ccco1)N1CCN(C(=O)c2sccc2-c2ccccc2)CC1 | -4 | -100* | 13µM* | -15% | 9% | 0%
O=[N+]([O-])c1cc(/C=N/n2c(-c3cccnc3)n[nH]c2=S)ccc1Cl | 10 | -12 | 2µM* | 4µM* | -4% | -3%
COc1cc(CN2CCNC(=O)C2CC(=O)N2CCc3ccccc3C2)cc(OC)c1 (configuration not stated) | -4 | x | 25µM* | x | -3% | x
Cc1nc2sc3c(c2c(=O)n1N)CCC3 | 2 | x | u | x | 4% | x
FC(F)Oc1ccc(NC(=S)NNc2ccnc3cc(Cl)ccc23)cc1 | 11 | x | 8.9µM* | x | 4% | x
CC(C)CC(NC(=O)C1CCC(C)CC1)C(=O)NCc1ccco1 (configuration not stated) | 8 | x | 7% | x | 3% | x
O=C(COC(=O)CC1CC2CCC1C2)NC(=O)NCc1ccco1 (configuration not stated) | -5 | 17 | 14µM* | -23% | 6% | 11%
CCCCC(=O)Nc1cc(Cl)ccc1C(=O)O | 3 | x | u | x | 5% | x
O=C(NC(=S)Nc1ccc(S(=O)(=O)Nc2nccs2)cc1)c1ccc(F)c(F)c1 | -3 | 23 | 25µM* | -7% | -3% | -25%
Cc1ccc2c(c1)COc1c3ccc(C(=O)N4CCCCC4)cc3nn1-2 | -2 | x | x | x | -2% | x
Cc1ccccc1N(CC(=O)O)S(C)(=O)=O | 3 | -104* | 5% | -10% | 13% | 4%
COCCNc1nc(CSc2ccccc2)nc2sc(C)c(C)c12 | -10 | -86* | u | x | 1% | -3%
COc1ccc(OCCC(=O)OCC(=O)NCCC2=CCCCC2)cc1 | -9 | x | 13µM* | x | -5% | x
Nc1cccc(C(F)(F)F)c1 | x | x | 6% | -3% | 2% | 7%
O=C(CSc1nnc(-c2ccc(F)cc2)o1)c1ccc2c(c1)OCCO2 | 1 | -21 | 8% | -11% | 3% | -6%
CCOC(=O)C1CCCN(C(=O)c2cn(CC(C)C)c(=O)c3cc(OC)c(OC)cc23)C1 (configuration not stated) | 0 | -100* | u | -27% | -1% | -6%
Oc1c(Cl)cc(Cl)c2c1NCCC2 | -4 | 17 | 5µM* | -10% | 0% | u
COC(=O)/C=C/c1ccc(C(=O)NCC(=O)N[C@@H](CCC(=O)OC)C(=O)N[C@@H](CC(C)C)C(N)=O)cc1 | x | x | u | x | -4% | x
CN1CCNC(=O)C1CC(=O)NCC1(c2ccccc2)CCCCC1 (configuration not stated) | -9 | x | 16µM* | x | -5% | x
CCCCCCC(=O)N/N=C1\CCCc2ccccc21 | -25 | u | 7% | -8% | -18% | -3%
CCOC(=O)c1cc(-c2ccccc2)nn1CCC#N | -2 | x | -5% | x | -2% | x
CC1Cc2ccccc2N1C(=O)COC(=O)Cn1nnc(-c2ccccc2)n1 (configuration not stated) | -11 | -19 | 0.71µM* | -24% | -6% | -10%
CCOC(=O)c1c2c(c(=S)n(-c3ccccc3)c1N)CCC2 | -5 | -23 | 14µM* | x | 4% | -29%
COC(=O)NC1CSCC1OC(=O)CN1C(=O)c2ccccc2C1=O (configuration not stated) | -8 | -85* | 2% | -6% | 3% | 5%
SMILES | GLA inh pH 4.5 | PNC inhibitor | ALDH1A1 block | HPGD inh | GLA spleen mod | 12-hLO inh
O=C(NCc1ccccn1)Nc1ccc(Cl)c(Cl)c1 | -1 | -84* | 4% | -3% | u | -8%
CC(C)CN(C)c1nc(N)c(C(=O)N=C(N)N)nc1Cl | -7 | x | -12% | -15% | 17% | 5%
COc1ccc(N2C3=C(CC4=C2CC(C)(C)CC4=O)C(=O)CC(C)(C)C3)cc1 | -14 | 31 | u | u | 7% | u
CC(N=Cc1cccc(O)c1O)c1ccccc1 (configuration not stated) | -14 | 0 | u | 2.8µM* | 10% | u
COC(=O)c1ccc(CSc2n[nH]c(C)n2)o1 | 1 | -26 | 7% | -8% | 1% | 2%
COc1ccc(/C=N/n2cc(-c3ccc(OC)cc3)nc2N)cc1 | -5 | -129* | u | -24% | 22% | -8%
O=c1cnn([C@@H]2O[C@H](CO)[C@@H](O)[C@H]2O)c(=O)[nH]1 | x | -111* | -2% | 1% | 6% | -6%
O=C(N/N=C(\CC(=O)c1cccs1)C(F)(F)F)c1cccnc1 | -11 | x | 20µM* | x | 5% | x
CCCCc1nc2c(c3c1C[C@H](C)OC3)CN(C(=O)NCCCC(=O)OCC)CC2 | 5 | x | 9%[13.5 µM] | -5% | -1%[17.5 µM] | -1%[11.4 µM]
COC(=O)[C@@]1(Cc2ccccc2)[C@H]2c3cc(C(=O)N(C)C)n(Cc4ccc(OC)c(OC)c4)c3C[C@H]2CN1C(=O)c1ccccc1 | -4 | x | 9% | -6% | 11% | -1%
COc1cc(C(CC(=O)N2CCOCC2)c2c(OC)cc(OC)c3c(-c4ccccc4)cc(=O)oc23)cc(OC)c1OC (configuration not stated) | x | x | x | x | 17% | x
COc1ccc2c(c1OC)C(Cc1ccccc1)N1CCc3cc4c(cc3C1C2)OCO4 (configuration not stated) | -10 | x | u | u | -5% | -12%
CCOC(=O)c1c(NC(=O)/C=C/C(=O)O)sc(C)c1-c1ccc(Cl)cc1 | -2 | x | 20µM* | x | 7% | x
COc1ccc(C(=O)Nc2ccc(S(=O)(=O)N3CCCCC3C)cc2)c(OC)c1OC (configuration not stated) | -10 | u | 18µM* | u | -7% | -6%
CCCCCc1nnc(NC(=O)Cn2cnc3ccccc3c2=O)s1 | 4 | -111* | 1% | -5% | -2% | -1%
C=CCOCCN1C(=O)C2C3C=CC(C2C1=O)C1C2C(=O)N(CCOCC=C)C(=O)C2C31 (configuration not stated) | 3[21.1 µM] | x | 14µM* | x | -24% | x
Brc1ccc2[nH]c3nc(SCCN4CCOCC4)nnc3c2c1 | -5 | x | u | x | 4% | x
CC[C@H](C)[C@H](NC(=O)[C@H](Cc1ccc(O)cc1)NC(=O)[C@@H]1CCCN1C(=O)[C@H](CCCN=C(N)N)NC(=O)[C@H](CCCN=C(N)N)NC(=O)[C@@H]1CCCN1C(=O)[C@H](CCCCN)NC(=O)[C@H](CC(N)=O)NC(=O)[C@H](CCC(N)=O)NC(=O)[C@H](Cc1ccc(O)cc1)NC(=O)[C@H](CC(C)C)NC(=O)[C@@H]1CCC(=O)N1)C(=O)N[C@@H](CC(C)C)C(=O)O | x | x | x | x | -6% | x
O=C1CC(C(=O)N(c2cccc(F)c2)C(C(=O)NC2CCCC2)c2ccccn2)CS1 (configuration not stated) | -6 | -2 | 10µM* | -2% | 2% | 2%
CN(O)/C=C/C(=O)c1ccc(Br)cc1 | -9 | x | 13µM* | x | -5% | x
